# A selection: hits, their analogues and other compounds. The true share with any hit is near 22%.
# CYP2C19 inhib – blockers of cytochrome P450 2C19 activity – biochemical, luminescence, ADME assay, primary screen; inhibition, % at 5 µM; P33261; actives 21% (n = 96,000); AID 778, 2007; CYP2C19 Supersomes, luciferin-H EGE luminescence, 30 min;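 active means CYP2C19 inhibition above a set limit at 5 µM in the primary screen, cut at about 50% in these data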;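 further: plate controls were negative control wells for no effect and 2.5 mM tranylcypromine positive control for full effect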
# Target sequence (P33261 whole entry, looked up): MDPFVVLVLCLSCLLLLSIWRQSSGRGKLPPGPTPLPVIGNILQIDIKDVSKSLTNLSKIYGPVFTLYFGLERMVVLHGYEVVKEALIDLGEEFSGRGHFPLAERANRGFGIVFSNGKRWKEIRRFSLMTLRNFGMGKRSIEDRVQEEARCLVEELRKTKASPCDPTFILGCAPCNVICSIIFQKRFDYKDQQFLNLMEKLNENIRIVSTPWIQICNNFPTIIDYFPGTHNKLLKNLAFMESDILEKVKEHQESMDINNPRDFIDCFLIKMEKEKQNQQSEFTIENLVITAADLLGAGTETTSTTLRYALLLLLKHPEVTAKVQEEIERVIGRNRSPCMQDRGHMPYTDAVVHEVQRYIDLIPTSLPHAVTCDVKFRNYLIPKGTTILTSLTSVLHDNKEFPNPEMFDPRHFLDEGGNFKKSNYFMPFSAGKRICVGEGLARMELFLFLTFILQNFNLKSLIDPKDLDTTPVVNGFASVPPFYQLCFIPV
# Measles CPE – compounds protecting cells from measles virus cytopathic effect, primary screen, measles RdRp inhibitor project, single point, MLSMR library, absorbance. Measles virus-infected cells, CPE protection. protection (pct of control), % at 4 µM. actives 1.5% (n = 140,000); in the data active means protection mostly above about 24%, no sharp cut-off; inactive means mostly below about 26%
# CYP2C19 act – human CYP2C19 activators, primary screen, biochemical, luminescence | Cytochrome P450 2C19 (Homo sapiens), P33261 | recombinant CYP2C19, luciferin-H EGE luminescence; active compounds read high; 0 = fully inhibited enzyme, 1 = untreated enzyme | 96,000 tested, under 10 active | activation factor at 5 µM;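 active means activation factor of at least 2 at 5 µM in the primary screen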;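 further: 0 = wells with 2.5 mM tranylcypromine and 1 = vehicle-only wells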
# CYP2C9 act – human CYP2C9 activators, primary screen, biochemical, luminescence. Cytochrome P450 2C9 (Homo sapiens), P11712. recombinant CYP2C9, luciferin-H conversion; active compounds read high; factor 1 = untreated enzyme, 0 = blocked. activation factor at 5 µM. actives 1.4% (n = 96,000). AID 1024, 2008;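 active means activation factor of 2 or more for CYP2C9 at a 5 µM dose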;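 further: 0 = sulfaphenazole-blocked wells and 1 = vehicle-only wells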
# CYP2C9 inhib – blockers of cytochrome P450 2C9 activity – biochemical, luminescence, ADME assay, primary screen. P11712. inhibition, % at 5 µM. CYP2C9 Supersomes, luciferin-H conversion. actives 20% (n = 96,000);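 active means blocking of liver enzyme CYP2C9 beyond about 50% at 5 µM, limit read from the data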
# The depositor's hits bear a star; · = no result given.
SMILES,CYP2C19 inhib,Measles CPE,CYP2C19 act,CYP2C9 act,CYP2C9 inhib
CCCC1C(C#N)=C(N)Oc2n[nH]c(C(C)(C)C)c21 (configuration not stated),92.7*,4.8,0.1,0.3,70.0*
Cc1ccc(S(=O)(=O)NC2(C(=O)O)CCCCC2)cc1,2.9,9.5,1,0.4,57.0*
CCOC(=O)c1sc(NC(=O)C(OC(C)=O)c2ccccc2)nc1C (configuration not stated),·,5.1,·,·,·
Cc1cc(C(=O)OCC(=O)N2CCCC2)c2ccccc2n1,28.4,58.9,0.7,0.8,22.6
O=C(NCc1ccco1)c1cc(-c2ccco2)on1,-3.3,85.2*,1,1.6,-57.5
N#CC1=C(SCC(=O)NCc2ccccc2)NC(=O)CC1c1ccco1 (configuration not stated),67.0*,23.2,0.3,0.1,87.6*
c1cc2nc(C34CC5CC(CC(C5)C3)C4)[nH]c2cn1,·,6.0,·,·,·
COC(=O)Nc1c(C)nn(Cc2ccccc2C)c1C,58.1*,4.8,0.4,1,-3.2
COc1ccc(C2C(C#N)=C(N)OC3=C2C(=O)CCC3)cc1Cn1nc(C)c([N+](=O)[O-])c1C (configuration not stated),24.6,8.5,0.8,0.6,44.2
O=S(=O)(c1ccccc1)N1CCN(c2ncccn2)CC1,45.5,2.3,0.5,0.4,61.9*
Cc1nn(CC2CCCCC2)c(N)c1-c1ccccc1,98.3*,9.4,0,0.1,91.7*
Cc1ccc(S(=O)(=O)N2CCC(C(=O)NCCc3ccccc3)CC2)cc1,5.7,9.4,0.9,1.2,-18.1
O=C1NCCN1Cc1ccccc1F,·,40.1*,·,·,·
CCc1ccc2[nH]c(=O)c(CN(Cc3ccccc3)C(=O)Nc3ccccc3OC)cc2c1,85.6*,5.0,0.1,0.1,90.3*
CCc1nc2c3cnn(-c4cc(Cl)ccc4C)c3ncn2n1,85.4*,6.9,0.1,0.9,7.0
Cc1nnc(NC(=O)COc2ccccc2)s1,13.2,11.6,0.9,0.8,22.4
NC(=O)C[C@@H]1NC(=O)[C@H](CCC(=O)O)NC(=O)c2cc([N+](=O)[O-])cc(I)c2OCC[C@@H](C(N)=O)NC1=O,·,2.6,·,·,·
CCc1[nH]c(=S)c(C#N)c(-c2ccccc2)c1C(=O)OC,·,3.9,·,·,·
O=C(CN(C1CCCCC1)S(=O)(=O)c1ccc(Cl)cc1)NCCCO,60.2*,4.5,0.4,0.7,30.7
CC(=O)Nc1ccc2nc(-c3ccc(Br)o3)[nH]c2c1,·,24.1,·,·,·
Cc1cc(C)n(-c2nc3c(c(=O)[nH]c(=O)n3C)n2CC(O)COc2ccccc2C)n1 (configuration not stated),74.2*,-0.1,0.3,0.8,19.0
CCOC(=O)c1[nH]c(CSc2nnnn2-c2ccccc2C)c(C(=O)OCC)c1C,36.2,3.7,0.6,0.5,54.0*
Cc1c(NC(=O)c2c(F)cccc2F)c(=O)n(-c2ccccc2)n1C,-2.1,26.6,1,1,1.0
C=CCCC(=O)Nc1nc(C)c(-c2csc(Nc3ccccc3OC)n2)s1,16.7,1.7,0.8,0.4,57.1*
NS(=O)(=O)c1ccc(N/N=C2/CCCCC2C2CCCCC2)c([N+](=O)[O-])c1 (configuration not stated),·,22.2,·,·,·
SMILES,CYP2C19 inhib,Measles CPE,CYP2C19 act,CYP2C9 act,CYP2C9 inhib
Cc1ccc(C)c(C(=O)COC(=O)c2ccc(Br)o2)c1,27.0,6.1,0.7,1.7,-71.3
CC(=O)c1cccc(N(CC(=O)N2CCCC2)S(C)(=O)=O)c1,4.4,2.5,1,1,0.0
COc1ccc(NC(=O)C2OCCc3ccccc32)c(OC)c1 (configuration not stated),91.4*,-0.2,0.1,1,0.3
Cc1ccc(S(=O)(=O)N2CCN(S(C)(=O)=O)C2)cc1,21.3,5.6,0.8,0.9,10.7
COc1ccc(-c2csc3nc(-c4cccnc4)nc(Cl)c23)cc1OC,·,26.3,·,·,·
O=C(/C=C/c1ccccc1)NC(NC(=S)Nc1cccc(Cl)c1)C(Cl)(Cl)Cl (configuration not stated),0.8,18.6,1,0.2,77.0*
COc1ccc(C)cc1NS(=O)(=O)c1cc(C)ccc1C,41.4,-0.5,0.6,0.8,21.8

# Assay outcomes deposited in PubChem BioAssay by several laboratories.
